# Experiments:
# Format in all cases: functional
# Plasmodium falciparum [1] = experiment: GSK_TCMDC: Inhibition of Plasmodium falciparum 3D7 in whole red blood cells, using parasite LDH activity as an index of growth. Test compounds present at 2uM
# Plasmodium falciparum [2] = experiment: GSK_TCMDC: Inhibition of Plasmodium falciparum Dd2 in whole red blood cells, using parasite LDH activity as an index of growth. Test compounds present at 2uM
# HepG2 = experiment: GSK_TCMDC: Percent inhibition of human HepG2 cell line. Test compounds present at 10uM.
SMILES,Inhibition (Plasmodium falciparum [1]),Inhibition (Plasmodium falciparum [2]),Inhibition (HepG2)
O=C(NCCc1ccccc1)N(Cc1cccc(-c2ccc(CNC3CCCC3)cc2)c1)C1CCN(Cc2ccccc2)CC1.O=C(O)C(F)(F)F,98%,84%,36%
Cc1cc(N2CCC(N(C)C)C2)nc(Nc2ccc(Cl)cc2)n1 (configuration not stated),99%,17%,11%
NCCCCNc1cc(-c2ccnc(Nc3cccc(Cl)c3)n2)ccn1,94%,91%,46%
CCN(CC)CCN(Cc1ccc(-c2ccc(C(F)(F)F)cc2)cc1)C(=O)Cn1c(CCc2cccc(F)c2F)nc(=O)c2cc(C)ccc21.O=C(O)C(O)C(O)C(=O)O,95%,43%,19%
COc1ccc(C2(CNCC(O)c3cccc([N+](=O)[O-])c3)CCCC2)cc1OC (configuration not stated),93%,85%,10%
Cc1cccc2nc(-c3ccc(-c4cccc(CNCc5ccc(S(C)(=O)=O)cc5)c4)s3)[nH]c12.O=C(O)C(F)(F)F,100%,91%,31%
Cl.N=C(N)NN=Cc1ccc2ccc3ccccc3c2c1,100%,89%,34%
CCNC(=O)c1cc(S(=O)(=O)N2CCN(c3ccccn3)CC2)cs1,97%,94%,7%
O=C1Nc2cccc3c2C1(CCCCN1CCC(c2c[nH]c4cc(C(F)(F)F)ccc24)CC1)CCC3 (configuration not stated),99%,79%,99%
CN1CCN(c2ccnc3ccc(NC(=O)Nc4ccc(Br)cc4)cc23)CC1,100%,99%,12%
CS(=O)(=O)c1ccc(CCNCc2ccc(-c3ccc(CN(C(=O)C4CC(=O)c5ccccc54)C4Cc5ccccc5C4)cc3)nc2)cc1.O=C(O)C(F)(F)F (configuration not stated),90%,21%,5%
O=C(NCCN1CCOCC1)c1ccc(CNC(=O)c2ccc(O)c(-c3ccc(Cl)c(Cl)c3)c2)cc1,87%,55%,3%
Cc1cccc2nc(-c3cccc(-c4ccc(NC(=O)C(=O)c5cccn5C)cc4)c3)[nH]c12,100%,46%,45%
N#C/N=C(\NCCCCCCCCN/C(=N\C#N)NCCSCc1csc(N=C(N)N)n1)NCCCSc1csc(N=C(N)N)n1,91%,24%,0%
CCCCCN1CCCC(CNS(=O)(=O)c2ccc(C(=O)Nc3ccc(C(F)(F)F)cc3)cc2)C1.O=C(O)C(F)(F)F (configuration not stated),94%,0%,51%
CCc1cn(CCCOC)c2ccc(C(=O)N[C@@H](Cc3ccccc3)[C@H](O)CNCc3cccc(C(F)(F)F)c3)cc12,93%,78%,8%
Nc1cccc(CNCc2cccc(-c3ccc(-c4nc5cc(C(F)(F)F)ccc5[nH]4)cc3)c2)c1.O=C(O)C(F)(F)F,100%,98%,6%
O=C(Nc1cccc(-c2ccc(-c3nc4cc(F)ccc4[nH]3)s2)c1)c1cccnc1,100%,72%,46%
COc1c(C2CCN(CCCCNC(=O)c3ccc(C)c(-c4ccc(C(F)(F)F)cc4)c3)CC2)ccc2c1CCCC2,86%,79%,76%
COc1ccc(C(=O)C2CC2CN(C)CCC(O)c2ccc(Cl)c(Cl)c2)cc1 (configuration not stated),94%,86%,24%

SMILES,Inhibition (Plasmodium falciparum [1]),Inhibition (Plasmodium falciparum [2]),Inhibition (HepG2)
COc1ccc(-n2ncc(C(=O)N3CCC4(C3)C(=O)N(c3ccccc3)c3ccccc34)c2C)cc1 (configuration not stated),88%,91%,45%
Br.CC=CCON1C(=N)NC(=N)NC1(C)C,94%,1%,57%
O=C(NCCc1ccc(Cl)c(Cl)c1)c1ccc(CNC(=O)c2ccc(O)c(-c3ccc(Cl)c(Cl)c3)c2)cc1,97%,3%,0%
Cc1nc(-c2cccc(C(=O)Nc3cnc4ccccc4c3)c2)no1.O=C(O)C(F)(F)F,85%,12%,15%
CC1CCN(C(=O)[C@H](Cc2c[nH]c3ccccc23)NS(=O)(=O)c2ccc(Cl)cc2)CC1,100%,99%,0%
NC(=O)c1cccc(-n2ccc3cc(CNC4Cc5ccccc5C4)ccc32)c1.O=C(O)C(F)(F)F,88%,7%,17%
COc1ccc2nccc([C@@H](O)CN3CCC(NCc4ccc5c(n4)NC(=O)CS5)C(F)C3)c2c1.Cl (some centres not stated),89%,88%,5%
O=C(NCc1ccc(F)cc1)c1cc(Br)cc(N2CCN(c3ccncc3)CC2)c1.O=C(O)C(F)(F)F,80%,59%,36%
Cl.N#Cc1ccc2c(c1)CN(CCC1CCC(NC(=O)c3cc4cc(OC(F)(F)F)ccc4[nH]3)CC1)CC2 (configuration not stated),100%,19%,4%
Cc1cccc2nc(-c3cccc(-c4ccc(C(=O)NCc5nccn5C)cc4)c3)[nH]c12,100%,9%,18%
Cc1[nH]cnc1CSCCN/C(=N\C#N)NCCCCCCCCN/C(=N/C#N)NCCSCc1nc[nH]c1C,81%,48%,1%
CN1CCN(CC(=O)Nc2cccc(-c3ccc(-c4nc5cc(F)ccc5[nH]4)cc3)c2)CC1,100%,98%,20%
CCCCCCN1CCCN(Cc2ccc(C(=O)Nc3ccc(C(C)C)cc3)cc2)CC1.O=C(O)C(F)(F)F,93%,50%,40%
Nc1nc(N)c2c(ccc3[nH]ccc32)n1,88%,0%,58%
CC(=O)N1N=C(c2ccc(F)cc2)Sc2c1nc(-c1ccccc1)n2C(C)=O,99%,67%,0%
Cc1cc(C(=O)NCc2ccc(-c3c(C)noc3C)cc2)n(-c2ccccc2)n1,92%,90%,4%
CCC(Cc1ccccc1)c1cc(O)c(Cc2ccc(-c3ccccc3)cc2)c(=O)o1 (configuration not stated),89%,0%,3%
Cc1nc(C)n(CC(=O)Nc2cccc(-c3cccc(-c4nc5cc(C(F)(F)F)ccc5[nH]4)c3)c2)n1,100%,96%,62%
O=C(NCCN1CCOCC1)c1csc(C2CCCN(C(=O)c3ccc(O)c(-c4cc(Cl)cc(Cl)c4)c3)C2)n1 (configuration not stated),97%,50%,12%
O=C(COc1ccc(Cl)c(Cl)c1)NCCCCCN1CCCN(C(=O)Nc2cc(Cl)cc(Cl)c2)CC1.O=C(O)C(F)(F)F,89%,1%,44%

SMILES,Inhibition (Plasmodium falciparum [1]),Inhibition (Plasmodium falciparum [2]),Inhibition (HepG2)
CC(C)CNCc1cccc(-c2ccc(CN(CCCN3CCN(C)CC3)C(=O)CCC3CCCC3)cc2)c1.O=C(O)C(F)(F)F,98%,89%,82%
Cc1cc(N[C@@H](Cc2ccccc2)C(=O)NCc2cccs2)nc(NCCc2ccccc2)n1.O=C(O)C(F)(F)F,92%,61%,6%
Cc1cc(N(C)C)nc(Nc2ccc(NC(=O)c3ccccc3F)cc2)n1,89%,26%,0%
Cc1cccc2nc(-c3ccc(-c4cccc(CNCc5cnn(-c6ccccc6)n5)c4)s3)[nH]c12.O=C(O)C(F)(F)F,98%,58%,40%
CC(C)Sc1nc2c(c(=O)n1CCc1ccccc1)C1(CCCC1)Cc1ccccc1-2,100%,88%,0%
CC1CN(Cc2csc(Nc3ccccc3)n2)CC(C)O1 (configuration not stated),91%,81%,4%
COc1cccc(C(C)(C)NC[C@@H](O)[C@H](Cc2ccccc2)NC(=O)c2cc(C3CCCC3)cc(N3CCCCS3(=O)=O)c2F)c1.O=CO,99%,99%,16%
O=C(Nc1cccc(Cl)c1)N(CCCn1ccnc1)Cc1csc(-c2ccc(CNCc3ccccc3)cc2)n1.O=C(O)C(F)(F)F,100%,45%,11%
O=C(Nc1ccc(Cl)cc1)c1ccc(CN2CCCN(CC3CCCCC3)CC2)cc1.O=C(O)C(F)(F)F,92%,42%,48%
CCN(CC)S(=O)(=O)c1cc(-c2ccc(=O)n(CC(=O)c3ccc(C)cc3)n2)ccc1C,86%,66%,6%
Cc1ccc(NC(=O)c2ccc(CN3CCCN(CCC(C)C)CC3)cc2)cc1F.O=C(O)C(F)(F)F,91%,31%,40%
CCOC(=O)c1ccc(NC(=O)Nc2ccc(-c3cccc(-c4nc5cccc(C)c5[nH]4)c3)cc2)cc1,100%,100%,91%
COc1ccc2ncc(F)c(CCN3C[C@H](CNCc4cc(F)c5c(c4)NC(=O)CO5)[C@H](O)C3)c2n1.Cl,94%,23%,3%
COc1ccc2nccc([C@@H](O)CN3CCC(NCc4cc5oc(=O)[nH]c5cc4F)CC3)c2c1.O=C(O)C(=O)O,99%,4%,0%
COCCNCc1cccc(-c2cc3nccc(Nc4ccc(Oc5ccccc5)cc4)c3cc2Cl)c1,99%,99%,0%
O=C(c1cccc(-c2noc(C(F)(F)F)n2)c1)N1CCN(c2ccncc2)CC1,90%,56%,14%
CCOc1ccccc1CNc1nccc(NCc2ccc(Cl)cc2Cl)n1,83%,58%,26%
N=C1NC(c2ccccc2)(c2ccccc2)C(=O)N1CC=Cc1ccccc1.O=C(O)C(F)(F)F,98%,70%,23%
Cc1n[nH]c2cc(F)c(-c3cc(OC[C@@H](N)Cc4ccccc4)cnc3-c3ccoc3)cc12.O=C(O)C(F)(F)F,95%,15%,22%
